# Laboratory results reported in paper PMC7862700, “An all-to-all approach to the identification of sequence-specific readers for epigenetic DNA modifications on cytosine”.
# Columns and labels:
# Test in all cases: DAPPL (digital affinity profiling via proximity ligation, sequencing); 10 mM Tris-HCl pH 7.5, 50 mM NaCl, 1 mM DTT, 4% glycerol, room temperature, 30 min; GST-TFs on glutathione beads, 16-mer random dsDNA library, 0.1% formaldehyde crosslink after washing; high values mean tight binding
# FLI1 = biological target: T1, FLI1 (Homo sapiens, UniProt Q01543 1-452); settings: protein: recombinant; tags: N-terminal GST; dsDNA, one strand shown
# T1 sequence: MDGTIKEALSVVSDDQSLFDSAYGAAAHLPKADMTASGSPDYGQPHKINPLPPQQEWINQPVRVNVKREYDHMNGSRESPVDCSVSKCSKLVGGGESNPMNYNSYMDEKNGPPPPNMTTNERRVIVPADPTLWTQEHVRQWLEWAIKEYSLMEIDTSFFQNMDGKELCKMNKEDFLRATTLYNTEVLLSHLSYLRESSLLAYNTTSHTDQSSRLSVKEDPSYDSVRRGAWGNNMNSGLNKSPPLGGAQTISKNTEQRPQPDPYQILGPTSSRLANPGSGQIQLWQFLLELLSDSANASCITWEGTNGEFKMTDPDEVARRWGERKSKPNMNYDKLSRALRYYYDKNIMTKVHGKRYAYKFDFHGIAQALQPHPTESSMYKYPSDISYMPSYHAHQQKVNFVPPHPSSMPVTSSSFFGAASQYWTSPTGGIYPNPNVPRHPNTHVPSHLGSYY
# In short: (§1)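 The binding signal reported is, for every hexamer, its read frequency for a factor over its read frequency for the tag-only sample. Reads came from pools of yeast-expressed, GST-fused human transcription factors on glutathione beads, barcoded with DNA and mixed with that sample, which were incubated with 200 nmole of a random double-stranded 16-mer DNA library in Tris/NaCl/DTT/glycerol buffer at room temperature for 30 min. After washing, the pools were crosslinked with 0.1% formaldehyde, proximity-ligated with BsaI/T4 ligase for 1 h at 37 °C, PCR-amplified and sequenced on an Illumina NextSeq500.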
# ELK1 = biological target: T2, ELK1 (Homo sapiens, UniProt P19419 1-428); settings: protein: recombinant; tags: N-terminal GST; dsDNA, one strand shown
# T2 sequence: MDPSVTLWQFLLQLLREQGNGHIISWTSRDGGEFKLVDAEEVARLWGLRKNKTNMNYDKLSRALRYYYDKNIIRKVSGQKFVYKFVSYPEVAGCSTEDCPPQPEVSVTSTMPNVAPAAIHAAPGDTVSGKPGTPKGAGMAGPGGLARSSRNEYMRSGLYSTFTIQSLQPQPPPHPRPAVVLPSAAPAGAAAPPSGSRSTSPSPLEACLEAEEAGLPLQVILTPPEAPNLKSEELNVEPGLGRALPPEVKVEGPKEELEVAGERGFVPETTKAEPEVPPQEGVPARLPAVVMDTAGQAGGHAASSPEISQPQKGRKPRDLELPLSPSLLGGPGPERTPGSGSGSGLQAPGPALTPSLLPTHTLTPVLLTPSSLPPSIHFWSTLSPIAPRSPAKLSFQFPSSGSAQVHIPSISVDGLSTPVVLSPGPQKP
# In short: as §1
# GABPA = biological target: T3, GABPA (Homo sapiens, UniProt Q06546 1-454); settings: protein: recombinant; tags: N-terminal GST; dsDNA, one strand shown
# T3 sequence: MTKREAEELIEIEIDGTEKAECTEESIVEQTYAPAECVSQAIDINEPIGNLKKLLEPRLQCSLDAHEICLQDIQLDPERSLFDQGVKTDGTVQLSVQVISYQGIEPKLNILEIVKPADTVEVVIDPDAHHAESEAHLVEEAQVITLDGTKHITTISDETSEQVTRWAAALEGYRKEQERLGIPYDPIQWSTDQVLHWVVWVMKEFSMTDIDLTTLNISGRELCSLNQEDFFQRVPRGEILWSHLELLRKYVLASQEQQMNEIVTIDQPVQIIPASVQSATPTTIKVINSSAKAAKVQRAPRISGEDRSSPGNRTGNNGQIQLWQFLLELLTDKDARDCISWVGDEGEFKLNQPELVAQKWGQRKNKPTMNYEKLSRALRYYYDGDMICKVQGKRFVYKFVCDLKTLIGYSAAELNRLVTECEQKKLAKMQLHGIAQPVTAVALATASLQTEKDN
# In short: as §1
# ERG = biological target: T4, ERG (Homo sapiens, UniProt P11308 1-479); settings: protein: recombinant; tags: N-terminal GST; dsDNA, one strand shown
# T4 sequence: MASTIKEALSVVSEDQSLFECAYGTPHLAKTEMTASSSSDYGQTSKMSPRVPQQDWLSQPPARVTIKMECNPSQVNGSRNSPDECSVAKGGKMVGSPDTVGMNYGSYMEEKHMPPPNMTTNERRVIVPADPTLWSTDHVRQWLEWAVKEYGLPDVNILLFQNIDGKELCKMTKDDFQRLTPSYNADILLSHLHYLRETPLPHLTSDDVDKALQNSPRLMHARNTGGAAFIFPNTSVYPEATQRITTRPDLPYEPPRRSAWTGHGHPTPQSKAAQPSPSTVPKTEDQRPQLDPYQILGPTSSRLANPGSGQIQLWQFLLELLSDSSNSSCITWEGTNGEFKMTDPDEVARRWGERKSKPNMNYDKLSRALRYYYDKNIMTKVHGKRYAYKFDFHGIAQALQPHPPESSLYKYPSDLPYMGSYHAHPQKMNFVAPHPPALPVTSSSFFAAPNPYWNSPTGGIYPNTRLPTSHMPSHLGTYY
# In short: as §1
# ELF1 = ELF1 (Homo sapiens, UniProt P32519 1-619); settings: protein: recombinant; tags: N-terminal GST; dsDNA, one strand shown
# Sequence of ELF1 (P32519 whole entry): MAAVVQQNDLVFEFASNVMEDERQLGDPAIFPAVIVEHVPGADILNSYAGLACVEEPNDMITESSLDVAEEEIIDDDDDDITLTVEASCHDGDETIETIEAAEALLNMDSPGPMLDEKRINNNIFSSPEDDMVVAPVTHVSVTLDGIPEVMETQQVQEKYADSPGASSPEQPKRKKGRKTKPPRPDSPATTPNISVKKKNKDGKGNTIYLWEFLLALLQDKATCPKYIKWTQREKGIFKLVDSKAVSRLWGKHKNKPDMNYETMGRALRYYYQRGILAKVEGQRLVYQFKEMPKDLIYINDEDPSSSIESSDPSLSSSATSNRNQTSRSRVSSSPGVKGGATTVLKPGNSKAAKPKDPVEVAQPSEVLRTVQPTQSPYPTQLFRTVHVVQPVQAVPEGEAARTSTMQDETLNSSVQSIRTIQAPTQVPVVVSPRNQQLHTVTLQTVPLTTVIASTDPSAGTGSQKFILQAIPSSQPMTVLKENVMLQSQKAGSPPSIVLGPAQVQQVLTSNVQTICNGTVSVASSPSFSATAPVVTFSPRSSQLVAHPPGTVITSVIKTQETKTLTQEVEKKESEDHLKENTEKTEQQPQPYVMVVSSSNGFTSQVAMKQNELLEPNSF
# In short: as §1
# EHF = biological target: T5, EHF (Homo sapiens, UniProt Q9NZC4 1-300); settings: protein: recombinant; tags: N-terminal GST; dsDNA, one strand shown
# T5 sequence: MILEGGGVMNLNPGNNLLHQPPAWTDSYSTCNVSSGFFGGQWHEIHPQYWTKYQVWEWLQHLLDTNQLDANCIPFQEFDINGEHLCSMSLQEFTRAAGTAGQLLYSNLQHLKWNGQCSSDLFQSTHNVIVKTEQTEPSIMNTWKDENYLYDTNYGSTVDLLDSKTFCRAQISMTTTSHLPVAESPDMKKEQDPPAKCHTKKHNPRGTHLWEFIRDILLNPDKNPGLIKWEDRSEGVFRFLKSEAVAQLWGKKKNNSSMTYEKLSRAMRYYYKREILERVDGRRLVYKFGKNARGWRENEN
# In short: as §1
# SPI1 = SPI1 (Homo sapiens, UniProt P17947 1-270); settings: protein: recombinant; tags: N-terminal GST; dsDNA, one strand shown
# In short: as §1
# SPIB = SPIB (Homo sapiens, UniProt Q01892 1-262); settings: protein: recombinant; tags: N-terminal GST; dsDNA, one strand shown
# Sequence of SPIB (Q01892 whole entry): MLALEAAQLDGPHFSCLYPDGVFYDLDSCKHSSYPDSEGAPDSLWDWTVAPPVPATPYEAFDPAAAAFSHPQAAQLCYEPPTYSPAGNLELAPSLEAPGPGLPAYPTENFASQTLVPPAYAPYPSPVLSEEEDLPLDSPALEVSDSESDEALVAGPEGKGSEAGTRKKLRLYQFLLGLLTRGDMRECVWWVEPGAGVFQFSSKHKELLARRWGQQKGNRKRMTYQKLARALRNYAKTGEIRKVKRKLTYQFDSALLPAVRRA
# In short: as §1
# ELK3 = biological target: T6, ELK3 (Homo sapiens, UniProt P41970 1-407); settings: protein: recombinant; tags: N-terminal GST; dsDNA, one strand shown
# T6 sequence: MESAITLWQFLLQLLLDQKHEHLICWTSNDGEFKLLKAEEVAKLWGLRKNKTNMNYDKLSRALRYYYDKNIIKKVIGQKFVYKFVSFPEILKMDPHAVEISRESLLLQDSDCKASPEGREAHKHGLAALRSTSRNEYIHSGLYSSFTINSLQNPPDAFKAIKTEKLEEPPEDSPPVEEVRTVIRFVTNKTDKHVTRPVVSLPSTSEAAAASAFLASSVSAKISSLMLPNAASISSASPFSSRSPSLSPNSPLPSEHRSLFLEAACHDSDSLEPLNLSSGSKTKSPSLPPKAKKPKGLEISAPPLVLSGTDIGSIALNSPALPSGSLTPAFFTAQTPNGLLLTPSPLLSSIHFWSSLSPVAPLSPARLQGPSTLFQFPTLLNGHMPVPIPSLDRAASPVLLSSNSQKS
# In short: as §1
# FEV = biological target: T7, FEV (Homo sapiens, UniProt Q99581 1-238); settings: protein: recombinant; tags: N-terminal GST; dsDNA, one strand shown
# T7 sequence: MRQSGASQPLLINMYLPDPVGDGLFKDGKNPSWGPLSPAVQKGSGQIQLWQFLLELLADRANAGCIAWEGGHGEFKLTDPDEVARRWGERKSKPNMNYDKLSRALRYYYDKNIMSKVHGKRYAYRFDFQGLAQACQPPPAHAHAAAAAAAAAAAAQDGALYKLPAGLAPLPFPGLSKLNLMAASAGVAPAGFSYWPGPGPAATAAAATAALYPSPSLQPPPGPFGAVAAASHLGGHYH
# In short: as §1
# ETV5 = ETV5 (Homo sapiens, UniProt P41161 1-510); settings: protein: recombinant; tags: N-terminal GST; dsDNA, one strand shown
# Sequence of ETV5 (P41161 whole entry): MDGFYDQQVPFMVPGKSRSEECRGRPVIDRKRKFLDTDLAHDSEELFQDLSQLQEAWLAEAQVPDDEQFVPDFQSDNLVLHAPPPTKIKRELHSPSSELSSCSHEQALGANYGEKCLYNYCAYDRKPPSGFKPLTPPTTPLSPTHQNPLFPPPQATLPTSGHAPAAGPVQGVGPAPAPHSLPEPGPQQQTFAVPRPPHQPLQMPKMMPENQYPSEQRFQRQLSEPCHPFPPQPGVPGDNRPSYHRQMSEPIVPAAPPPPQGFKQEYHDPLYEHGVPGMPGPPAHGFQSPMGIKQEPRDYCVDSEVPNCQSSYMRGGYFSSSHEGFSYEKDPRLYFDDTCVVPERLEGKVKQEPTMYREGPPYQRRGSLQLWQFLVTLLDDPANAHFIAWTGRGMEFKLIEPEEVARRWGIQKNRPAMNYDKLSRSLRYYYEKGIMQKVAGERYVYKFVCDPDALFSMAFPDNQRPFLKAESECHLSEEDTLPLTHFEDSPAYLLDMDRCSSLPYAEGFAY
# In short: as §1
# HSF1 = HSF1 (Homo sapiens, UniProt Q00613 1-529); settings: protein: recombinant; tags: N-terminal GST; chain copies: 3; dsDNA, one strand shown
# Sequence of HSF1 (Q00613 whole entry): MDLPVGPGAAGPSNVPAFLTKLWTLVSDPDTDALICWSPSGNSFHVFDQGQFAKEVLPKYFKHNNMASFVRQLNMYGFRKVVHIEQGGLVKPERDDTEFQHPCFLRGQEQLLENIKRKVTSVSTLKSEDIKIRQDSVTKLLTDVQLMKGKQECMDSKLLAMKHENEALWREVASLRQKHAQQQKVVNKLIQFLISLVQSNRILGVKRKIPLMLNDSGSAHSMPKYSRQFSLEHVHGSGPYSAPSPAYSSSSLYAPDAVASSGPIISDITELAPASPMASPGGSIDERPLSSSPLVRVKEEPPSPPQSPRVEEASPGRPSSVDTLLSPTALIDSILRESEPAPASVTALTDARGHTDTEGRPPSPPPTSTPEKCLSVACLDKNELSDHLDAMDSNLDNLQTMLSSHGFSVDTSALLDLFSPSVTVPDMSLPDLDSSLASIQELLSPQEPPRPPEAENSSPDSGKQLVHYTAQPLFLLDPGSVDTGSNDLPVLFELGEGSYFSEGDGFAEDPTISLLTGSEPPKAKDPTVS
# In short: as §1
# SPIC = biological target: T8, SPIC (Homo sapiens, UniProt Q8N5J4 1-248); settings: protein: recombinant; tags: N-terminal GST; dsDNA, one strand shown
# T8 sequence: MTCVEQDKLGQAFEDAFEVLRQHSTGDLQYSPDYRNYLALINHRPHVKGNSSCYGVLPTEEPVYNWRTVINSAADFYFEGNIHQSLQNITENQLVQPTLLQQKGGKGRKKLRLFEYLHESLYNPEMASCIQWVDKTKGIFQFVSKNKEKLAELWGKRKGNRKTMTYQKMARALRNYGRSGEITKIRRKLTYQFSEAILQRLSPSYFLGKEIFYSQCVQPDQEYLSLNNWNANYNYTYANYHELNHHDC
# In short: as §1
# ELF4 = ELF4 (Homo sapiens, UniProt Q99607 1-663); settings: protein: recombinant; tags: N-terminal GST; dsDNA, one strand shown
# Sequence of ELF4 (Q99607 whole entry): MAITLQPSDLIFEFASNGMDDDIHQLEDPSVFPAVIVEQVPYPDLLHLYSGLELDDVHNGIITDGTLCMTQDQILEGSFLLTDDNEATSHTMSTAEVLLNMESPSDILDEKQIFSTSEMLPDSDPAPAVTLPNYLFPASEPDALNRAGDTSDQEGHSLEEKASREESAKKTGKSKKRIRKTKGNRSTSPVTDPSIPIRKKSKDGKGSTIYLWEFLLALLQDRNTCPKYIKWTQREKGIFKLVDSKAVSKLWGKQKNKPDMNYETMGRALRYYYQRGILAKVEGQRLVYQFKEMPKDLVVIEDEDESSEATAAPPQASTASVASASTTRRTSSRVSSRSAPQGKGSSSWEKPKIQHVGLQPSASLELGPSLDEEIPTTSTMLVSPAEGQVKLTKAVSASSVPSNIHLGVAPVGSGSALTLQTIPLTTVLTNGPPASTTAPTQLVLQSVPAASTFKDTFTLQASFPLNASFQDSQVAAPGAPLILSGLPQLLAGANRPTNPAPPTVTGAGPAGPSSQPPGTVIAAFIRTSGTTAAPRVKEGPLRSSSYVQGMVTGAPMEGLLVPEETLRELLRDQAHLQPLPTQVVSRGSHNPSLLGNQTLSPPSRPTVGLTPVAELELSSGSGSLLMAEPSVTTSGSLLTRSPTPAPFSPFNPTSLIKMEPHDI
# In short: as §1
# ELK4 = biological target: T9, ELK4 (Homo sapiens, UniProt P28324-2 1-405); settings: protein: recombinant; tags: N-terminal GST; dsDNA, one strand shown
# T9 sequence: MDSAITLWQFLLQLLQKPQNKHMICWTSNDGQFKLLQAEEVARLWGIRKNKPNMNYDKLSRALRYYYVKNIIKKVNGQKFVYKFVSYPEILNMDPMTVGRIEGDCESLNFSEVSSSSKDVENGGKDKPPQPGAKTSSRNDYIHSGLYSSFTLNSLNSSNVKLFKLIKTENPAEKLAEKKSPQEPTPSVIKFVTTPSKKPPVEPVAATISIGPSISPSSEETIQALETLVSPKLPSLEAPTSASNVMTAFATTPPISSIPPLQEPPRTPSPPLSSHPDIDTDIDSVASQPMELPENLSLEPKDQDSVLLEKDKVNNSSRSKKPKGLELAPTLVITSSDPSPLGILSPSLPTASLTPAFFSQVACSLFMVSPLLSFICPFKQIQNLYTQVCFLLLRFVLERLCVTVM
# In short: as §1
# ETV2 = biological target: T10, ETV2 (Homo sapiens, UniProt O00321 1-342); settings: protein: recombinant; tags: N-terminal GST; dsDNA, one strand shown
# T10 sequence: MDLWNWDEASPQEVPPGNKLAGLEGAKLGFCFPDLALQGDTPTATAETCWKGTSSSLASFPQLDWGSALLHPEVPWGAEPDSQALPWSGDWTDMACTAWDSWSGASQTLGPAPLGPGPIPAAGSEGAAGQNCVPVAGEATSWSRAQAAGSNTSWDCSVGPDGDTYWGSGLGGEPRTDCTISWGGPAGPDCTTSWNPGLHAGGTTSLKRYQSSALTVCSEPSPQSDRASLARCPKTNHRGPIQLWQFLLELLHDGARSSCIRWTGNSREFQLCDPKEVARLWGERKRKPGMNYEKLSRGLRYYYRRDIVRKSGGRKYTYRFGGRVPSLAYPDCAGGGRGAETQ
# In short: as §1
# ELF3 = biological target: T11, ELF3 (Homo sapiens, UniProt P78545 1-371); settings: protein: recombinant; tags: N-terminal GST; dsDNA, one strand shown
# T11 sequence: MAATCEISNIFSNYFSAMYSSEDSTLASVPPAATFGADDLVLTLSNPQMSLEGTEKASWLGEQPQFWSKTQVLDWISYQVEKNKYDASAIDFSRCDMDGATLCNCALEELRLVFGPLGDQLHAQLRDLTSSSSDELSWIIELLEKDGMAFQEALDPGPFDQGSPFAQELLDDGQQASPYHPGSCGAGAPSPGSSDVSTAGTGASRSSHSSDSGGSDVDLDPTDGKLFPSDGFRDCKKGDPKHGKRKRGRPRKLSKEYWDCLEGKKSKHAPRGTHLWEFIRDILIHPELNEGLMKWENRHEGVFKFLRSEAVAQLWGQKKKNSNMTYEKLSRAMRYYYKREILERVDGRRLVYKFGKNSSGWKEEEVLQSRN
# In short: as §1
# ETV1 = ETV1 (Homo sapiens, UniProt P50549 1-477); settings: protein: recombinant; tags: N-terminal GST; dsDNA, one strand shown
# Sequence of ETV1 (P50549 whole entry): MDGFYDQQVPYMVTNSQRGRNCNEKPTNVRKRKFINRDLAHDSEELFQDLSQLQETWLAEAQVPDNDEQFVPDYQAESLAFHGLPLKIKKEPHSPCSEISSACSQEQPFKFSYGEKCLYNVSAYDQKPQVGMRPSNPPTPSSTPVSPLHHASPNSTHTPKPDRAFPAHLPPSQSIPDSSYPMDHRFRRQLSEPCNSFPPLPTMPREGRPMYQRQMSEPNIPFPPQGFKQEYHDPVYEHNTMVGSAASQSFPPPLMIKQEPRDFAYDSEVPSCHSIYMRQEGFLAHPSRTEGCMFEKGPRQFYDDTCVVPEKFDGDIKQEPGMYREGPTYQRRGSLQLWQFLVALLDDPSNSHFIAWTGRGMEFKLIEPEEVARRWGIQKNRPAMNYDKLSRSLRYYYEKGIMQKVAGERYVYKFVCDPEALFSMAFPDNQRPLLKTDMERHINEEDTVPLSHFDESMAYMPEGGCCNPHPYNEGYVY
# In short: as §1
sequence,measurement,setting,value
GTTCCG,binding signal,FLI1,"1.81 fold enrichment (6-mer frequency, TF over GST control)"
same,binding signal,ELK1,"2.02 fold enrichment (6-mer frequency, TF over GST control)"
same,binding signal,GABPA,"1.64 fold enrichment (6-mer frequency, TF over GST control)"
same,binding signal,ERG,"1.95 fold enrichment (6-mer frequency, TF over GST control)"
same,binding signal,ELF1,"1.78 fold enrichment (6-mer frequency, TF over GST control)"
same,binding signal,EHF,"2.05 fold enrichment (6-mer frequency, TF over GST control)"
same,binding signal,SPI1,"2.19 fold enrichment (6-mer frequency, TF over GST control)"
same,binding signal,SPIB,"2.15 fold enrichment (6-mer frequency, TF over GST control)"
same,binding signal,ELK3,"1.71 fold enrichment (6-mer frequency, TF over GST control)"
same,binding signal,FEV,"1.99 fold enrichment (6-mer frequency, TF over GST control)"
same,binding signal,ETV5,"1.94 fold enrichment (6-mer frequency, TF over GST control)"
same,binding signal,HSF1,"1.05 fold enrichment (6-mer frequency, TF over GST control)"
same,binding signal,SPIC,"2.08 fold enrichment (6-mer frequency, TF over GST control)"
same,binding signal,ELF4,"1.64 fold enrichment (6-mer frequency, TF over GST control)"
same,binding signal,ELK4,"1.79 fold enrichment (6-mer frequency, TF over GST control)"
same,binding signal,ETV2,"1.61 fold enrichment (6-mer frequency, TF over GST control)"
same,binding signal,ELF3,"1.82 fold enrichment (6-mer frequency, TF over GST control)"
same,binding signal,ETV1,"2.07 fold enrichment (6-mer frequency, TF over GST control)"
